Of roughly 7,900 targets only a part is listed; those with a hit were picked by preference. About 0.6% of all pairs of compound and target were hits.
What was measured:
Assay in all cases: log2 fold change, soluble protein after heating vs DMSO (PISA); higher = thermal stabilisation; K562 cells, 10 uM, 30 min; active = over 0.2 and 3.5 SD of the protein, either way, in both replicates (recomputed)
ZEB2 = ZEB2 (UniProt O60315)
Procedure, shortened: (§1)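 For each measurement, 10 μM compound was applied for 30 min to K562 cells at 2×10^6 cells/mL. Aliquots were heated for 3 min across 48°C-58°C, pooled, and extracted in PBS with 0.5% NP-40 at 4°C; the supernatant after 21,000xg for 90 min was soluble protein. This was quantified by TMTpro 16plex LC-MS/MS with channel sums equalised, and thermal stability was reported relative to control samples from duplicates, on a log2 fold-change scale.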

ZER1 = ZER1 (UniProt Q7Z7L7)
Procedure, shortened: as §1

ZFAND5 = ZFAND5 (UniProt O76080)
Procedure, shortened: as §1

ZFAND6 = ZFAND6 (UniProt Q6FIF0)
Procedure, shortened: as §1

ZFP91 = ZFP91 (UniProt Q96JP5)
Procedure, shortened: as §1

ZFPL1 = ZFPL1 (UniProt O95159)
Procedure, shortened: as §1

ZMAT2 = ZMAT2 (UniProt Q96NC0)
Procedure, shortened: as §1

ZMYM1 = ZMYM1 (UniProt Q5SVZ6)
Procedure, shortened: as §1

ZMYM3 = ZMYM3 (UniProt Q14202)
Procedure, shortened: as §1

ZNF143 = ZNF143 (UniProt P52747)
Procedure, shortened: as §1

ZNF217 = ZNF217 (UniProt O75362)
Procedure, shortened: as §1

ZNF239 = ZNF239 (UniProt Q16600)
Procedure, shortened: as §1

ZNF277 = ZNF277 (UniProt Q9NRM2)
Procedure, shortened: as §1

ZNF579 = ZNF579 (UniProt Q8NAF0)
Procedure, shortened: as §1

ZNF580 = ZNF580 (UniProt Q9UK33)
Procedure, shortened: as §1

ZNF609 = ZNF609 (UniProt O15014)
Procedure, shortened: as §1

ZNF622 = ZNF622 (UniProt Q969S3)
Procedure, shortened: as §1

ZRANB2 = ZRANB2 (UniProt O95218)
Procedure, shortened: as §1

ZNF511 isoform 1 = ZNF511 isoform 1 (UniProt Q8NB15)
Procedure, shortened: as §1

ZNF512 = ZNF512 (UniProt Q96ME7)
Procedure, shortened: as §1

Measured: log2 fold change

Chain of ZNF580 (Q9UK33 whole entry, looked up): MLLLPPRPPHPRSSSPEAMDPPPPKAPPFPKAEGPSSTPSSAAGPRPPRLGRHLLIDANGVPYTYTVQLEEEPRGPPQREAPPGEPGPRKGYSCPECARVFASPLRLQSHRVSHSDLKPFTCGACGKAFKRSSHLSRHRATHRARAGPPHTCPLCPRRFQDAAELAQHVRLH
Chain of ZMAT2 (Q96NC0 whole entry, looked up): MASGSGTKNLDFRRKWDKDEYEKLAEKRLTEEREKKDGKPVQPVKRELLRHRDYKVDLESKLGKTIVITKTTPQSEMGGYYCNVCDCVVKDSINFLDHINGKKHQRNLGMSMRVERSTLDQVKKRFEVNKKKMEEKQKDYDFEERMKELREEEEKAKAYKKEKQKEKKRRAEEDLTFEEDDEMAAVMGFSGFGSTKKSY
Chain of ZMYM3 (Q14202 whole entry, looked up): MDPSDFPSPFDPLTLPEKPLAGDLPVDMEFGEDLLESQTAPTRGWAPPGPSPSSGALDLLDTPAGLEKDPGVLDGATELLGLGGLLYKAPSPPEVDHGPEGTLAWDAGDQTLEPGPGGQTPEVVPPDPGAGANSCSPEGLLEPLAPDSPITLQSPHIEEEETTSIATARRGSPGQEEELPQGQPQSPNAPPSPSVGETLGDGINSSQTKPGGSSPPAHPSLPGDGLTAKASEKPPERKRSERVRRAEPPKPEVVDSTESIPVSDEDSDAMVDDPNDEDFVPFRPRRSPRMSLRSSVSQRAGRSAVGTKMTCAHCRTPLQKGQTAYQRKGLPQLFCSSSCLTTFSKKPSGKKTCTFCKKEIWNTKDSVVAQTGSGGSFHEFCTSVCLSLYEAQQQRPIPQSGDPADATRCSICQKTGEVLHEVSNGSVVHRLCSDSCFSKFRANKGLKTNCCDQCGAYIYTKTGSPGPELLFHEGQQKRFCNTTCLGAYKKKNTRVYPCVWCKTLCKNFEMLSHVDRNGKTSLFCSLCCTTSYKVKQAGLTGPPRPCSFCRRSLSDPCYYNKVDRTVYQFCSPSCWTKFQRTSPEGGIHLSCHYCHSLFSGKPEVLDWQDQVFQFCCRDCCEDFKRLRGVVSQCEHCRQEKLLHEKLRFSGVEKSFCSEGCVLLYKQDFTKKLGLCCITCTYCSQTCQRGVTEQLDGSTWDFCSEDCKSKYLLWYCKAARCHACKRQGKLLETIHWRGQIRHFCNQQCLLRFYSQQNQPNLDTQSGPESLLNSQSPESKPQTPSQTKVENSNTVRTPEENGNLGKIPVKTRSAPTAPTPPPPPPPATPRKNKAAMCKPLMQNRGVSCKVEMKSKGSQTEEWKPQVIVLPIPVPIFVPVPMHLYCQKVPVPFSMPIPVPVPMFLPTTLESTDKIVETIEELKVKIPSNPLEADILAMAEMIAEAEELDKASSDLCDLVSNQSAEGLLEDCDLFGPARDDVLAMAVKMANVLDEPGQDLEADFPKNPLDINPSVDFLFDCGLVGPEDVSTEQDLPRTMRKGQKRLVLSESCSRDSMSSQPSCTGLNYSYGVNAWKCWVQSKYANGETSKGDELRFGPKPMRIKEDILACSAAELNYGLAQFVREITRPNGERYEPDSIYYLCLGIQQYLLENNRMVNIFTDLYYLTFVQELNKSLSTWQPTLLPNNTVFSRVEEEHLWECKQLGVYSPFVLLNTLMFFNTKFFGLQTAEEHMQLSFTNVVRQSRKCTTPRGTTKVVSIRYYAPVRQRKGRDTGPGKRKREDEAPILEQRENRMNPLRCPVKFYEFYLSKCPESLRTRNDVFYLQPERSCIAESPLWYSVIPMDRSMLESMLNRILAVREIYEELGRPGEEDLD
Chain of ZNF143 (P52747 whole entry, looked up): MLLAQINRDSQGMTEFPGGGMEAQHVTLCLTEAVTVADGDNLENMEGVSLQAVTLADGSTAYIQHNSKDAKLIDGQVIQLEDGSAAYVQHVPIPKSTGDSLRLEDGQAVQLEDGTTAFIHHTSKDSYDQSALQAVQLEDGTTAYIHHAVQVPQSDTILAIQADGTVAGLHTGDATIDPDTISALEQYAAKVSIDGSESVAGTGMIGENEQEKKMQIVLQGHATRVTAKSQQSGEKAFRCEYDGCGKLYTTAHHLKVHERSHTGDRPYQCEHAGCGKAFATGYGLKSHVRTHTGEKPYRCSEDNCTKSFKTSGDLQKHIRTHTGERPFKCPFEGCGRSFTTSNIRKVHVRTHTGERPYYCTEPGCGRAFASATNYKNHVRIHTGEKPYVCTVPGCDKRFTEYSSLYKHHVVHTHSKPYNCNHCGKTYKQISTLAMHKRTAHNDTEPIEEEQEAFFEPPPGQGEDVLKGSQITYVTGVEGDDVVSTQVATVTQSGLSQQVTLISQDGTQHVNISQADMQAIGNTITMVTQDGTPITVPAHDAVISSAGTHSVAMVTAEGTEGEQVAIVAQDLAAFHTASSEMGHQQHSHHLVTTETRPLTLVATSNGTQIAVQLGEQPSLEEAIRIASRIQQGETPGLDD
Chain of ZMYM1 (Q5SVZ6 whole entry, looked up): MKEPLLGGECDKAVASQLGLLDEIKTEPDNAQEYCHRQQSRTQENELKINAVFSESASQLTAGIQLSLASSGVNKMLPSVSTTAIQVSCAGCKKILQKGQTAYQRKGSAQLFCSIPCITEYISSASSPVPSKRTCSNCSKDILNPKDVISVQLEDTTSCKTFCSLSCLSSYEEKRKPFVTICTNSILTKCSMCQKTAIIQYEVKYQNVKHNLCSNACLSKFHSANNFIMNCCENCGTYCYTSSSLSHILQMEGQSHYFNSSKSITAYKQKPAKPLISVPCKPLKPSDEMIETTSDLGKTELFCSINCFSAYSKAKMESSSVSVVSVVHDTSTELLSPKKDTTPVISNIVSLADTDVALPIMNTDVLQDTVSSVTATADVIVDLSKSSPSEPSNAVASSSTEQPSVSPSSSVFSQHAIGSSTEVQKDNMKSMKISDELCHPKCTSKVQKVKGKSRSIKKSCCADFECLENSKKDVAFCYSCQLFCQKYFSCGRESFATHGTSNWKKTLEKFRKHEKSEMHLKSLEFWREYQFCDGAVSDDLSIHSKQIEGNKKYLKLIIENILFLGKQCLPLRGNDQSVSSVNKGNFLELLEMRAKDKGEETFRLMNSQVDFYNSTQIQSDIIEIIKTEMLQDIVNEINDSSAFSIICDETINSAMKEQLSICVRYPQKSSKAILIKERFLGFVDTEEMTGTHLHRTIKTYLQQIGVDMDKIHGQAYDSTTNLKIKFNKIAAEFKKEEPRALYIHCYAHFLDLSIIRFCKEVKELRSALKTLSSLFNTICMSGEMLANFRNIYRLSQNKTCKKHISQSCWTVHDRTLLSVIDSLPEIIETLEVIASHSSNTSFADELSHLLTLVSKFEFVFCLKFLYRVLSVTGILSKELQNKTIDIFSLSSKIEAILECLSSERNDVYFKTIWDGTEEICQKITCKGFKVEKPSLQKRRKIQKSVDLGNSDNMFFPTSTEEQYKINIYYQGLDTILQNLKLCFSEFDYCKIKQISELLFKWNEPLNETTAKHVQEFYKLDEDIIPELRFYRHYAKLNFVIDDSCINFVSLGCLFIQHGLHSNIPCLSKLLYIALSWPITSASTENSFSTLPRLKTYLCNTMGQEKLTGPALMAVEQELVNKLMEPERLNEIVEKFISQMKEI
Chain of ZRANB2 (O95218 whole entry, looked up): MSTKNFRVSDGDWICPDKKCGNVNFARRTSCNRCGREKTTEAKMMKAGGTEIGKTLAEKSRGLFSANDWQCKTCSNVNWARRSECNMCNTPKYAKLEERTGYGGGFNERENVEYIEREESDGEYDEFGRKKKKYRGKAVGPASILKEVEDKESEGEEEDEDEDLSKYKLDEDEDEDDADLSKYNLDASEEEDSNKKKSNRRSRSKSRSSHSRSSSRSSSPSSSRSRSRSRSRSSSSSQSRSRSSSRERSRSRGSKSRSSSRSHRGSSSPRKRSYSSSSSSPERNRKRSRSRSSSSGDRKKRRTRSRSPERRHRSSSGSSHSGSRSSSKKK
Chain of ZER1 (Q7Z7L7 whole entry, looked up): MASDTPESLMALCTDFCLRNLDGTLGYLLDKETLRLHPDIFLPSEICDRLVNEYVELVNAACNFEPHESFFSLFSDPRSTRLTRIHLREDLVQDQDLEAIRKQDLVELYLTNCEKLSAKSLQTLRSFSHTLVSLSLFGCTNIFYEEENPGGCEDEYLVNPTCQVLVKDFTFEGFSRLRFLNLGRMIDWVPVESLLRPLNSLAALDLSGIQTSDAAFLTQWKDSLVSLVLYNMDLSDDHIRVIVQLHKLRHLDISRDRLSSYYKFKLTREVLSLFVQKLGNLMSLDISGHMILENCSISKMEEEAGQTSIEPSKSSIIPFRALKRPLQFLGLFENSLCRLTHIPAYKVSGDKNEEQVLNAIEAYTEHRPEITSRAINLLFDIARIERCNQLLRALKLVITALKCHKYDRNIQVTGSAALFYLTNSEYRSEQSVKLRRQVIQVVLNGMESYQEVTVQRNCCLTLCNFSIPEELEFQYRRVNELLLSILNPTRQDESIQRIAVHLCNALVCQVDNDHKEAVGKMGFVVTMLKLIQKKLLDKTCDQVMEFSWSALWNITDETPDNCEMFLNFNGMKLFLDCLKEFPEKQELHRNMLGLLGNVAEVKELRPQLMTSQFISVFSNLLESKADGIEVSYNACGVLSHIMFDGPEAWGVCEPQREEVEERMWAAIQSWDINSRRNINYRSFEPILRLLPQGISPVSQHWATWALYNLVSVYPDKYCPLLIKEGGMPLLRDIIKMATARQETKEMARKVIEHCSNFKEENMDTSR
Chain of ZNF511 isoform 1 (Q8NB15 whole entry, looked up, canonical isoform): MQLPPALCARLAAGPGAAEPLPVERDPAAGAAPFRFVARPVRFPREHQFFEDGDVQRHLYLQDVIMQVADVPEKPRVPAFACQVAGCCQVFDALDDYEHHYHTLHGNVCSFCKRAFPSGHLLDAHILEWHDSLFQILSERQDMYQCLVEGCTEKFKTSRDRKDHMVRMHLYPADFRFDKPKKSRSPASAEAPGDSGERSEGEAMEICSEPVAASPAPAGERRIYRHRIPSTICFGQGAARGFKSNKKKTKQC

COc1ccc(Cn2ccc3ccc(C(=O)NO)cc32)cc1
inactive: ZEB2 -0.078 | ZER1 -0.236 | ZFAND5 -0.032 | ZFAND6 0.066 | ZFP91 -0.076 | ZFPL1 0.074 | ZMYM1 -0.056 | ZMYM3 0 | ZNF143 -0.035 | ZNF217 -0.024 | ZNF239 -0.178 | ZNF277 -0.073 | ZNF579 0.056 | ZNF580 -0.134 | ZNF609 -0.034 | ZNF622 -0.033 | ZRANB2 -0.022
active: ZMAT2 0.378

Oc1cc(-c2nc(-c3ccccc3)[nH]c2-c2ccncc2)ccc1Cl
inactive: ZEB2 -0.053 | ZER1 0.012 | ZFAND5 -0.024 | ZFAND6 -0.006 | ZFP91 -0.06 | ZFPL1 -0.119 | ZMAT2 -0.042 | ZMYM1 -0.101 | ZMYM3 -0.033 | ZNF143 0.093 | ZNF217 -0.014 | ZNF239 0.044 | ZNF277 -0.004 | ZNF511 isoform 1 0.018 | ZNF579 -0.025 | ZNF609 0.01 | ZNF622 0.016 | ZRANB2 -0.073

O=C1NC(=O)/C(=C\c2ccc3nccnc3c2)S1
inactive: ZEB2 -0.177 | ZER1 0.031 | ZFAND5 -0.017 | ZFAND6 0.007 | ZFP91 0.051 | ZFPL1 0.021 | ZMAT2 -0.015 | ZMYM1 0.005 | ZMYM3 0.079 | ZNF143 0.045 | ZNF217 0.007 | ZNF239 0.065 | ZNF277 -0.108 | ZNF511 isoform 1 0.017 | ZNF579 -0.07 | ZNF609 -0.006 | ZNF622 -0.004 | ZRANB2 0.051

Cc1ccc(NC(=O)c2ccc(CN3CC[C@H](N(C)C)C3)c(C(F)(F)F)c2)cc1Nc1nccc(-c2cncnc2)n1 [bafetinib]
inactive: ZEB2 -0.017 | ZER1 -0.055 | ZFAND5 -0.022 | ZFAND6 -0.013 | ZFP91 0.191 | ZFPL1 -0.022 | ZMAT2 -0.053 | ZMYM1 -0.028 | ZMYM3 -0.061 | ZNF143 -0.089 | ZNF217 -0.057 | ZNF239 -0.452 | ZNF277 0.246 | ZNF511 isoform 1 -0.098 | ZNF579 0.107 | ZNF609 -0.233 | ZNF622 0.021 | ZRANB2 -0.014

Cc1nc(Nc2ncc(C(=O)Nc3c(C)cccc3Cl)s2)cc(N2CCN(CCO)CC2)n1 [dasatinib]
inactive: ZEB2 -0.226 | ZER1 -0.033 | ZFAND5 0.082 | ZFAND6 0.03 | ZFP91 0.009 | ZFPL1 0.04 | ZMAT2 0.042 | ZMYM1 -0.045 | ZMYM3 0.047 | ZNF143 -0.007 | ZNF217 -0.136 | ZNF239 -0.074 | ZNF277 0.019 | ZNF579 -0.148 | ZNF580 -0.085 | ZNF609 0 | ZNF622 0.012 | ZRANB2 0.078

CC(C)(C)Cn1c(N)nc2ccc(-c3[nH]c(C(C)(C)C)nc3-c3ccc(F)cc3)nc21 [ralimetinib]
inactive: ZEB2 -0.075 | ZER1 0.089 | ZFAND5 0.024 | ZFAND6 -0.048 | ZFP91 -0.033 | ZFPL1 0.152 | ZMAT2 -0.024 | ZMYM1 0.078 | ZMYM3 -0.07 | ZNF143 0.112 | ZNF217 -0.012 | ZNF239 -0.07 | ZNF277 0.116 | ZNF511 isoform 1 0.074 | ZNF579 0.032 | ZNF609 -0.053 | ZNF622 -0.019 | ZRANB2 -0.014

CCN(CC)Cc1ccc2cc(COC(=O)Nc3ccc(C(=O)NO)cc3)ccc2c1 [givinostat]
inactive: ZEB2 0.193 | ZER1 0.117 | ZFAND5 -0.016 | ZFAND6 0.017 | ZFP91 0.009 | ZFPL1 -0.09 | ZMAT2 -0.008 | ZMYM1 0.12 | ZMYM3 0.002 | ZNF143 -0.022 | ZNF217 0.037 | ZNF239 -0.226 | ZNF277 0.199 | ZNF512 0.112 | ZNF579 0.042 | ZNF609 0.063 | ZNF622 -0.004 | ZRANB2 -0.029

CC(C)c1cnn2c(NCc3ccccc3)cc(NCCCCCCN)nc12
inactive: ZEB2 -0.187 | ZER1 -0.072 | ZFAND5 0.072 | ZFAND6 0.075 | ZFP91 0.007 | ZFPL1 0.146 | ZMAT2 0.138 | ZMYM1 0.09 | ZMYM3 0.04 | ZNF143 -0.158 | ZNF217 -0.034 | ZNF239 0.149 | ZNF277 -0.3 | ZNF512 0.321 | ZNF579 0.054 | ZNF609 -0.042 | ZNF622 -0.011 | ZRANB2 0.014

NC1(Cc2ccc(Cl)cc2)CCN(c2ncnc3[nH]ccc23)CC1
active: ZNF622 -0.263
inactive: ZEB2 -0.149 | ZER1 0.043 | ZFAND5 0.119 | ZFAND6 0.038 | ZFP91 -0.042 | ZFPL1 0.071 | ZMAT2 0.058 | ZMYM1 0.052 | ZMYM3 0.117 | ZNF143 0.085 | ZNF217 0.197 | ZNF239 0.117 | ZNF277 -0.319 | ZNF511 isoform 1 0.079 | ZNF579 -0.064 | ZNF580 0.183 | ZNF609 -0.115 | ZRANB2 0.014

CC(C)C[C@@H](C=O)NC(=O)[C@H](CC(C)C)NC(=O)[C@H](CC(C)C)NC(=O)OCc1ccccc1
inactive: ZEB2 0.131 | ZER1 0.039 | ZFAND5 0.007 | ZFAND6 0.119 | ZFP91 0 | ZFPL1 0.038 | ZMAT2 0.049 | ZMYM1 0.006 | ZMYM3 0.09 | ZNF143 -0.119 | ZNF217 0.024 | ZNF239 0.045 | ZNF277 0.137 | ZNF511 isoform 1 0.195 | ZNF579 -0.271 | ZNF609 0.031 | ZNF622 -0.036 | ZRANB2 -0.027

C[C@H](Nc1ncnc2nc[nH]c12)c1cc2cccc(Cl)c2c(=O)n1-c1ccccc1 [duvelisib]
inactive: ZEB2 0.05 | ZER1 -0.154 | ZFAND5 -0.063 | ZFAND6 0.032 | ZFP91 -0.038 | ZFPL1 0.046 | ZMAT2 0.014 | ZMYM1 -0.096 | ZMYM3 0.021 | ZNF143 -0.146 | ZNF217 0.108 | ZNF239 0.038 | ZNF277 -0.107 | ZNF579 -0.031 | ZNF580 -0.078 | ZNF609 0.073 | ZNF622 0.065 | ZRANB2 -0.02

C#Cc1cccc(Nc2ncnc3cc(OCCOC)c(OCCOC)cc23)c1 [erlotinib]
inactive: ZEB2 0.101 | ZER1 0.086 | ZFAND5 -0.028 | ZFAND6 0.024 | ZFP91 -0.004 | ZFPL1 -0.022 | ZMAT2 -0.017 | ZMYM1 0.14 | ZMYM3 0.042 | ZNF143 0.021 | ZNF217 0.001 | ZNF239 -0.098 | ZNF277 0.097 | ZNF512 -0.048 | ZNF579 -0.056 | ZNF609 0.03 | ZNF622 0.056 | ZRANB2 0.005

CC(C)N(C[C@H]1O[C@@H](n2cnc3c(N)ncnc32)[C@H](O)[C@@H]1O)[C@H]1C[C@@H](CCc2nc3cc(C(C)(C)C)ccc3[nH]2)C1 [pinometostat]
inactive: ZEB2 0.06 | ZER1 0.098 | ZFAND5 -0.047 | ZFAND6 -0.048 | ZFP91 0.136 | ZFPL1 -0.11 | ZMAT2 -0.037 | ZMYM1 0.001 | ZMYM3 -0.011 | ZNF143 0.014 | ZNF217 0.002 | ZNF239 -0.008 | ZNF277 0.267 | ZNF579 0.02 | ZNF580 -0.072 | ZNF609 0.03 | ZNF622 0.014 | ZRANB2 0.012

Cc1ccc(-n2nc(C(C)(C)C)cc2NC(=O)Nc2ccc(OCCN3CCOCC3)c3ccccc23)cc1 [doramapimod]
inactive: ZEB2 0.032 | ZER1 -0.163 | ZFAND5 0.106 | ZFAND6 0.017 | ZFP91 0.109 | ZFPL1 -0.098 | ZMAT2 -0.024 | ZMYM1 0.003 | ZMYM3 -0.009 | ZNF143 0.01 | ZNF217 -0.027 | ZNF239 0.069 | ZNF277 0.123 | ZNF579 0.11 | ZNF580 0.165 | ZNF609 0.036 | ZNF622 0.009 | ZRANB2 -0.014

Cc1ccc(NC(=O)c2cccc(N(C)C)c2)cc1NC(=O)c1ccc(O)cc1
inactive: ZEB2 0.071 | ZER1 -0.059 | ZFAND5 0.034 | ZFAND6 0.026 | ZFP91 0.036 | ZFPL1 0.094 | ZMAT2 0 | ZMYM1 0.051 | ZMYM3 0.056 | ZNF143 0.023 | ZNF217 0.006 | ZNF239 0.143 | ZNF277 -0.097 | ZNF511 isoform 1 0.012 | ZNF579 -0.183 | ZNF609 0.162 | ZNF622 -0.036 | ZRANB2 -0.012

— the supplement of paper PMC10849652
